The results in this text go back to ChEMBL document CHEMBL1201862, “PubChem BioAssay data set” (2004).

The campaign covered roughly 54,000 sequences. About 4,600 (8.5%) were called active. Rule as the data show it: active = GI50 up to about 1.1 µM and inactive = higher. The entries come from a sample that favours actives as a whole. Measured potencies and affinities stand elsewhere.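 Growth conditions: 96-well plates. Treatment: test compound, 48 hours, 5 concentrations. Analysis: linear interpolation between bracketing concentrations; unreached endpoints set to highest concentration. The concentration for 50% growth inhibition is given as GI50.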

This assay has as its system LOX IMVI. As to the kind of experiment: NCI tumour cell line growth inhibition, 48 h.
CISPLATIN, CHEMBL11359 returned a GI50 of 1.41 µM.

“[Bis(aminomethyl)dimethylsilane]tetrachloroplatinum(IV), CHEMBL2146190” came in with a GI50 of 7.48 µM.

Regarding “cis-Bis[[(trimethylsilyl)methyl]amino]tetrachloroplatinum(IV), CHEMBL2146191”, the GI50 is 5.48 µM.

For the substance “[Bis(aminomethyl)ethylmethylsilane]tetrachloroplatinum(IV), CHEMBL2146192”, the GI50 amounted to 7.41 µM.

Take “[Bis(aminomethyl)tetramethylenesilane]tetrachloropaltinum(IV), CHEMBL2146189”: the GI50 was determined as 3.26 µM.

“[Bis(aminomethyl)dimethylsilane]dichloroplatinum (II), CHEMBL2146201” displayed a GI50 of 38.6 µM.

As for “[Bis(aminomethyl)tetramethylenesilane]dichloropaltinum(II), CHEMBL2146205”, the GI50 amounted to 22.3 µM.

For “[Bis(aminomethyl)pentamethylenesilane]tetrachloropaltinum(IV), CHEMBL2146204”, the GI50 amounted to 0.74 µM.

In turn, “[Bis(aminomethyl)pentamethylenesilane]dichloropaltinum(II), CHEMBL2146202” registered a GI50 of 0.889 µM.

“mu-(1,7-nanodiamine-N,N')bis-(cis-aminedichloroplatimum (II)), CHEMBL2146215” registered a GI50 of 12.6 µM.
